Results as given in PubChem BioAssay.
Inconclusive results are not listed. Calls of active or inactive are those of the source. Unless noted, the rule behind the calls is not given here.

Experiments:
[1] = yeast TOR pathway RPL19A-GFP modulators, primary screen, cell-based, S. cerevisiae, multiplex flow cytometry (AID 1862; in the data active = percent of DMSO control GFP below about 86%;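 note: lower values mimic rapamycin by blocking the RPL19A rise seen in DMSO cells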); details: S. cerevisiae RPL19A-GFP strain, flow cytometry fluorescence, 3 h; at 10 µM; stronger effect = lower value
[2] = modulators of MEP2-GFP levels in yeast, primary screen, S. cerevisiae, multiplex flow cytometry (AID 1867;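 active = GFP response, as percent of the DMSO control, above the screen-wide mean plus 3 SD, about 139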;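 note: median GFP channel fluorescence of barcode-gated MEP2-GFP cells measured by flow cytometry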); details: S. cerevisiae MEP2-GFP strain, 3 h, at 10 µM, stronger effect = higher value
[3] = modulators of CIT2-GFP expression in yeast, primary screen, S. cerevisiae, GFP fusion, multiplex flow cytometry (AID 1870;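 active = percent response above a set limit, the screen-wide mean plus 3 SD, cut at about 130% in these data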;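 note: barcoded CIT2-GFP strain pooled with four other GFP strains with rapamycin as positive control; median GFP fluorescence per well over plate mean of DMSO wells so 100% = DMSO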); details: 3 h, at 10 µM, stronger effect = higher value
[4] = modulators of LAP4-GFP expression in yeast, primary screen, S. cerevisiae, multiplex flow cytometry (AID 1873;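 active = GFP signal, as percent of the solvent control, above the screen mean plus 3 SD, about 149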); details: 3 h, at 10 µM, stronger effect = higher value
[5] = modulators of AGP1-GFP expression in yeast TOR pathway, primary screen, cell-based, multiplex flow cytometry, S. cerevisiae (AID 1887;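 active = GFP signal above the screen-wide mean plus 3 SD, that is over about 124.5% of the solvent control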;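 note: AGP1-GFP fusion strain of S. cerevisiae within a five-strain barcoded multiplex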); details: 3 h, at 10 µM, stronger effect = higher value
[6] = inhibitors of CD8+ T cell-vesicle binding, pilot screen, LFA-1/ICAM-1 modulator project, MLPCN validation set, flow cytometry (AID 2523;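 active = response below a set limit, under 55% cells CD8-positive and vesicle-bound, and CD8 cells' 90th-percentile brightness under 279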;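 for vesicle binding response: mean PE anti-B7-1 fluorescence of CD8+ cells relative to row control; 100% = QL9-loaded vesicles with DMSO vehicle in the same plate row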); details: 2C mouse CD8+ T cells, at 7 µM, stronger effect = lower value; double positive events: measured here: CD8+/vesicle+ event percentage
[7] = molecular target: Integrin beta-1 (Homo sapiens) + Integrin alpha-4 (Homo sapiens) (UniProt P13612+P05556); assay: inhibition of HUTS-21 binding to VLA-4, pilot screen, VLA-4 allosteric modulator project, U937 cells, HUTS-21 mAb, flow cytometry, validation set (AID 2674;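 active = inhibition above 50%, about 3 SD of the validation set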;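 note: antibody binding induced by the VLA-4 ligand LDV present at three times its Kd; 0% = LDV ligand with antibody and no compound and 100% = antibody without LDV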); details: HUTS-21 LIBS mAb binding, at 6.7 µM, stronger effect = higher value
[8] = superoxide lowering in aged yeast cells, pilot screen, validation compound set (AID 2706;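 active = superoxide response below 65% of plate, a cut near 3 SD across the whole screen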;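 note: yeast exposed to compound for one week at 30 degrees C before staining; 100% = mean of all compound wells on the same plate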); details: S. cerevisiae aging, superoxide DHE fluorescence; at 10 µM; stronger effect = lower value
[9] = molecular target: Beta-adrenergic receptor kinase 1 (Homo sapiens) (UniProt P25098); assay: GRK2 binders displacing RNA aptamer, biochemical, validation, human GRK2, bead flow cytometry (AID 488806;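 active = aptamer binding inhibition above 30%, about 3 SD of noise from non-fluorescent compounds; inactive = inhibition at or below 30%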); details: bead-bound GRK2, FAM-aptamer displacement, at 10 µM, stronger effect = higher value
[10] = molecular target: Beta-2 adrenergic receptor (Homo sapiens) (UniProt P07550); assay: beta2AR agonists driving receptor internalization, pilot screen, cell-based, FAP fluorogen, flow cytometry, validation set (AID 504459;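 active = percent response above 42, roughly 3 SD of non-fluorescent test compounds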;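 note: agonist-driven loss of surface beta2AR via internalization measured by FAP dye flow cytometry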); details: Am2.2-beta2AR cells, FAP surface receptor flow cytometry; at 10 µM; stronger effect = higher value
[11] = molecular target: AP-2 complex subunit beta (Homo sapiens) (UniProt P63010); assay: inhibitors of arrestin peptide binding to AP2, pilot screen, biochemical, validation set, GST-AP2 beads, flow cytometry (AID 504541;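 active = inhibition above 54%, about 3 SD of non-fluorescent compounds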;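 note: AP2 carries R879A mutation and is captured from E. coli lysate; bead-bound FITC arrestin peptide fluorescence measuring arrestin peptide binding to AP2; 0% = DMSO wells and 100% = excess unlabeled arrestin peptide control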); details: FITC arrestin peptide, at 10 µM, stronger effect = higher value
[12] = yeast V-ATPase proton transport modulators, S. cerevisiae, pHLuorin, HTS validation (AID 504600; in the data active = response above about 15%;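 note: plate controls were DMSO for no effect and reference compound for full effect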); details: S. cerevisiae pHLuorin cytosolic pH, at 10 µM, stronger effect = higher value
[13] = tested on: anti-desmoglein-3 scFv antibody binding to human DSG3; assay: inhibitors of anti-DSG3 scFv binding to DSG3, pilot screen, biochemical, validation compound set, bead-based, flow cytometry (AID 588368;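 active = binding below the plate cutoff, the plate median minus 3 SD, with a reading above zero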;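 note: signal is the median channel fluorescence of bead-bound GFP antibody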); details: Protein G beads, DSG3-Fc, scFv-GFP binding, at 10 µM, stronger effect = lower value
[14] = tested on: Botulinum neurotoxin type F light chain protease (Clostridium botulinum); assay: Botulinum neurotoxin type F light chain protease inhibition, multiplex microsphere flow cytometry, validation set (AID 588459); details: multiplex microsphere protease substrate cleavage assay, at 10 µM, stronger effect = higher value
[15] = molecular target: Botulinum neurotoxin type A (Clostridium botulinum) (UniProt P0DPI0); assay: BoNT/A light chain protease inhibitors, biochemical, multiplex microsphere flow cytometry, validation set (AID 588460); details: at 10 µM, stronger effect = higher value
[16] = molecular target: Lethal factor (Bacillus anthracis) (UniProt P15917); assay: Lethal factor protease inhibitors, Bacillus anthracis, multiplex microsphere cleavage assay, validation set (AID 588461); details: flow cytometry, at 10 µM, stronger effect = higher value
[17] = inhibitors of fungal efflux pumps CDR1, CDR2, MDR1, pilot screen, validation compound set, multiplex, phenotypic (AID 588506;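 active = efflux inhibition above 0.42, the validation set average plus 4 SD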;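 note: Nile Red retained in cells so higher fluorescence means more efflux inhibition; 0 = negative control wells and 1 = enniatin B 25 µM full block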); details: S. cerevisiae pump-expressing triplex, Nile Red efflux flow cytometry; at 10 µM; stronger effect = higher value
[18] = molecular target: ATP-binding cassette sub-family B member 6 (Homo sapiens) (UniProt Q9NP58); assay: ABCB6 transporter inhibitors, pilot screen, K562-ABCB6 cells, flow cytometry, validation set (AID 588550;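 active = inhibition above the screen-wide mean plus 3 SD, about 51%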;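 note: 0% = DMSO wells and 100% = benzethonium chloride 70 µM positive control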); details: K562-ABCB6 porphyrin accumulation, 1 h, at 10 µM, stronger effect = higher value
[19] = promoters of myeloid differentiation in arrested cells, primary screen, cell-based, GFP/MAC1 double positive, flow cytometry, validation set (AID 588685;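 active = differentiation response of at least 50%, scaled between solvent and reference control, from cells with both markers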;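 note: compound exposure lasts four days before antibody staining and flow analysis; 0% = DMSO wells and 100% = 5 µM fulvestrant positive control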); details: ER-HoxA9 marrow cells, stronger effect = higher value

AP-2 complex subunit beta (Homo sapiens), sequence (P63010 whole entry, looked up, one chain of several): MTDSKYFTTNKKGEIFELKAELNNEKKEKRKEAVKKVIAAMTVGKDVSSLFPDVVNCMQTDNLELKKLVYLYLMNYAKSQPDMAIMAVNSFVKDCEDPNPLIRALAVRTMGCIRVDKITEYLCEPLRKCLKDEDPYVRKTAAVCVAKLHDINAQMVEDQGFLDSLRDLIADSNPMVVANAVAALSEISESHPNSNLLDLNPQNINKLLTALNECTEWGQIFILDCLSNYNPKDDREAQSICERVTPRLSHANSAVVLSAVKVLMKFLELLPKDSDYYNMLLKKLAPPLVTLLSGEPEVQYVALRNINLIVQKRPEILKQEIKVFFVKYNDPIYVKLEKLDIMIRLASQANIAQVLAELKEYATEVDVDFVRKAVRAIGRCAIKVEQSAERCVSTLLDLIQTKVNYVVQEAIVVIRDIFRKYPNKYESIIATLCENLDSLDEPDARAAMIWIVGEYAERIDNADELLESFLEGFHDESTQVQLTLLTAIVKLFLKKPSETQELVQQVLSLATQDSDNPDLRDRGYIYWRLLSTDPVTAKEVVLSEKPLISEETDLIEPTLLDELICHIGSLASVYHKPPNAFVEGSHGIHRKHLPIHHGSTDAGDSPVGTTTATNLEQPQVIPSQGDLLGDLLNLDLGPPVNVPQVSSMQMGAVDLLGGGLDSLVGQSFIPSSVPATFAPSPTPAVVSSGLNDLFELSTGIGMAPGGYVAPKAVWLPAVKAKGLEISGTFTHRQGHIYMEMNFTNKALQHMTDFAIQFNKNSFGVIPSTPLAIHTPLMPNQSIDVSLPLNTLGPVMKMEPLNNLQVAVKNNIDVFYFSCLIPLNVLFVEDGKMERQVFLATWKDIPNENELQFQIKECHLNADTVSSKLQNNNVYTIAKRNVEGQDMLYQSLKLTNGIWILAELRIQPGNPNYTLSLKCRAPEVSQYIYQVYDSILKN
Beta-2 adrenergic receptor (Homo sapiens), sequence (P07550 whole entry, looked up): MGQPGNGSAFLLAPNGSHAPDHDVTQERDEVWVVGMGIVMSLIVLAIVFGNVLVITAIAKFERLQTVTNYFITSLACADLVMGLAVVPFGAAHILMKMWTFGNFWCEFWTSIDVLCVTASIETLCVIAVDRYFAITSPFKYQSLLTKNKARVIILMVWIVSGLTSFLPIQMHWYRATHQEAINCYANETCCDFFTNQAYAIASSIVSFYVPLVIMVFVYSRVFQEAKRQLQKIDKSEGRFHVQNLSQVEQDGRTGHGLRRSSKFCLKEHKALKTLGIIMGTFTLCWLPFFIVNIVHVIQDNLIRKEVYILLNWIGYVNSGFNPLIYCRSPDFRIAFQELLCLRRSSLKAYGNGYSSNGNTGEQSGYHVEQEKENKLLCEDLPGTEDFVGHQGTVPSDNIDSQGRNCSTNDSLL
Beta-adrenergic receptor kinase 1 (Homo sapiens), sequence (P25098 whole entry, looked up): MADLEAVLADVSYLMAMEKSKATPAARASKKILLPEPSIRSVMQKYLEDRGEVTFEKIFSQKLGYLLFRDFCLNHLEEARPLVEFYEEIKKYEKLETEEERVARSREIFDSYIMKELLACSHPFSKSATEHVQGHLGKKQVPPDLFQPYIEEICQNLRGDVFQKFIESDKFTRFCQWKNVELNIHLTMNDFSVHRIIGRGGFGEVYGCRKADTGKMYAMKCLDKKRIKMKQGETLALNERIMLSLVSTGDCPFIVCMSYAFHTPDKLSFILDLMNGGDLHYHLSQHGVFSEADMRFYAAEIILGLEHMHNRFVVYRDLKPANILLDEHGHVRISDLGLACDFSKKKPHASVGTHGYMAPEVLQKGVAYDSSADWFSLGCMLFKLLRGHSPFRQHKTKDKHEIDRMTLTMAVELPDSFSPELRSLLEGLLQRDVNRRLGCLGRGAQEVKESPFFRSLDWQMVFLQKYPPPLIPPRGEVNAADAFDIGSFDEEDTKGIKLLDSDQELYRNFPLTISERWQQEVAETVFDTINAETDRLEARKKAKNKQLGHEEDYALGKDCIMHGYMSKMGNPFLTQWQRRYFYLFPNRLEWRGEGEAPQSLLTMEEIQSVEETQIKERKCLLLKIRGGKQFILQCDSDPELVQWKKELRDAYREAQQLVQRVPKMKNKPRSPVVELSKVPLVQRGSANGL
Botulinum neurotoxin type A (Clostridium botulinum), sequence (P0DPI0 whole entry, looked up): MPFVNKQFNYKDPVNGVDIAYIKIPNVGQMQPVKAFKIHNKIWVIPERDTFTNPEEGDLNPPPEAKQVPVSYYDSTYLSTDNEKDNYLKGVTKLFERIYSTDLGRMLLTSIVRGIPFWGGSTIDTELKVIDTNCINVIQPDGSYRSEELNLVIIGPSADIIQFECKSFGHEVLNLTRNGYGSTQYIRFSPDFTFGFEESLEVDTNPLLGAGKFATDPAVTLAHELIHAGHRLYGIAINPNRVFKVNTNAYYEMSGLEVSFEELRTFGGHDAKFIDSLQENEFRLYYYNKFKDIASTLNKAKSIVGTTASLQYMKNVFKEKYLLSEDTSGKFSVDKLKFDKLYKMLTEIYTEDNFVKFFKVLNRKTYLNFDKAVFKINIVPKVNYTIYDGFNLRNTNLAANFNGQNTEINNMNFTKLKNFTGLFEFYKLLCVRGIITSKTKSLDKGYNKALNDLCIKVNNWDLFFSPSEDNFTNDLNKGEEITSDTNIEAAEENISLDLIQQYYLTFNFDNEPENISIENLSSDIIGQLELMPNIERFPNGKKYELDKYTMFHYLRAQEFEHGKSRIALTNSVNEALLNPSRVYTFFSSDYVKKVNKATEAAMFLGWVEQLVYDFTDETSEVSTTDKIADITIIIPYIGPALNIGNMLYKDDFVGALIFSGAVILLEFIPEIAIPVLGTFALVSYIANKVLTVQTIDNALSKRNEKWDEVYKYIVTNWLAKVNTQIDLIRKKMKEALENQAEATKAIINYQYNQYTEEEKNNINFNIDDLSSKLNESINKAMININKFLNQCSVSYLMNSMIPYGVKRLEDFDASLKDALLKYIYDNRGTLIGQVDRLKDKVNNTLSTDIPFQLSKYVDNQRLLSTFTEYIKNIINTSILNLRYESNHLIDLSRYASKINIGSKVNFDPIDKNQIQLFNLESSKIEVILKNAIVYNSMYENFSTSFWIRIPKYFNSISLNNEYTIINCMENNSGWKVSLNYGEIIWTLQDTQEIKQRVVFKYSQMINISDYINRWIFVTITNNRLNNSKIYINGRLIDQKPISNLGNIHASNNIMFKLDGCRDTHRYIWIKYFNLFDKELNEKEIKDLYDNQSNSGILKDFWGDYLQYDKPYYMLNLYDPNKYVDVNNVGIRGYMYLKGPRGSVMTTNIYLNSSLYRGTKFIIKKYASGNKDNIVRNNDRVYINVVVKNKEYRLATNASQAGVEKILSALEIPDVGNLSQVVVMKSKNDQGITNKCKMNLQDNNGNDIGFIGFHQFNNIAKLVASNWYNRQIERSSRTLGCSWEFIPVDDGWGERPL
Lethal factor (Bacillus anthracis), sequence (P15917 whole entry, looked up): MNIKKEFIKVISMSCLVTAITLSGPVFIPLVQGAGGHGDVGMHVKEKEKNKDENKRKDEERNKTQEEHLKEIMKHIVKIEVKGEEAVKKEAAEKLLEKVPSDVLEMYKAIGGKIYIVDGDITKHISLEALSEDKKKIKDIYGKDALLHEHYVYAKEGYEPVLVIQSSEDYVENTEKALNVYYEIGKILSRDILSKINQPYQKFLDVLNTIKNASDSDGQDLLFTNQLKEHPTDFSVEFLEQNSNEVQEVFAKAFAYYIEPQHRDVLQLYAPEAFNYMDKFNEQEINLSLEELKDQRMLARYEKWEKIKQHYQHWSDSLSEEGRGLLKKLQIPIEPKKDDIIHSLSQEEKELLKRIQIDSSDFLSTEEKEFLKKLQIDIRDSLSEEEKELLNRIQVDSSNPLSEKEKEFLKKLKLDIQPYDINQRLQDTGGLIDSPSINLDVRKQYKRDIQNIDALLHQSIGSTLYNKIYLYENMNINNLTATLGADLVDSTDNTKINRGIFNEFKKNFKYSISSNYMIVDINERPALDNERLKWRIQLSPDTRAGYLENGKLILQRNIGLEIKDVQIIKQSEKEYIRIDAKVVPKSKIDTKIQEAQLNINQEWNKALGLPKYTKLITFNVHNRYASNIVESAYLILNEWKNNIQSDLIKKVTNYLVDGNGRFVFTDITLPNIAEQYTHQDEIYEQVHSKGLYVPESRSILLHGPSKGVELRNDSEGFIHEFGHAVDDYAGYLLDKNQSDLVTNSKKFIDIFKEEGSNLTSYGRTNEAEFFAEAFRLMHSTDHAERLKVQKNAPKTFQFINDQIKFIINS
ATP-binding cassette sub-family B member 6 (Homo sapiens), sequence (Q9NP58 whole entry, looked up): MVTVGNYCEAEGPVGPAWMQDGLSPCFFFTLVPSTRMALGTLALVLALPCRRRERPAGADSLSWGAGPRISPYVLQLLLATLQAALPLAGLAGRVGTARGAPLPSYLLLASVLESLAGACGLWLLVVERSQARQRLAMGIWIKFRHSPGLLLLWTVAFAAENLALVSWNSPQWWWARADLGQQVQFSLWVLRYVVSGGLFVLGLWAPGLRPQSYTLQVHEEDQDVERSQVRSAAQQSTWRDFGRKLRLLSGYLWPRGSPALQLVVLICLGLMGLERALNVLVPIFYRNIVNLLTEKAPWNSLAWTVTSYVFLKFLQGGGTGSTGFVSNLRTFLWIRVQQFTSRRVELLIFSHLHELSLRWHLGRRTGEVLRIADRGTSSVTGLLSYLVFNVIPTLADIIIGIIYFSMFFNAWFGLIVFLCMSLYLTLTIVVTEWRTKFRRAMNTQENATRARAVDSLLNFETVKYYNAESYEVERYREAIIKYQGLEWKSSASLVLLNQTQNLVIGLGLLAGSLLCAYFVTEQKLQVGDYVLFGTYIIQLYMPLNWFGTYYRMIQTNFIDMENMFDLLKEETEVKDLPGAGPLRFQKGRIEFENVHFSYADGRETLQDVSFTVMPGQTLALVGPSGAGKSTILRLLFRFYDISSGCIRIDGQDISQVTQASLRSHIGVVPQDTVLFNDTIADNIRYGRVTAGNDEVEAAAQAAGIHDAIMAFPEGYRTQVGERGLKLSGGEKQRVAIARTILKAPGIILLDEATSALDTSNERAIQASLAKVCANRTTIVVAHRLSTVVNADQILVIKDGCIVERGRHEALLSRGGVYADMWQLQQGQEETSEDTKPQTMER

COc1cccc(Oc2c(C)oc3cc(OC(=O)N(C)C)ccc3c2=O)c1
60.2%: double positive events [6]
inactive: percent of DMSO control GFP [1] 102% | GFP response vs DMSO [2] 102% | percent response of DMSO control [3] 107% | GFP response vs DMSO [4] 99.1% | GFP response, % of DMSO [5] 99.4% | vesicle binding response [6] 148% | inhibition [7] 5.61% | superoxide response (% of plate) [8] 110% | aptamer binding inhibition [9] 0% | response [10] -2.34% | inhibition [11] 8.84% | response [12] -4.25% | binding (% of control) [13] 101% | inhibition [14] -1.7% | inhibition [15] -0.4% | inhibition [16] -1.2% | efflux inhibition (fraction of control) [17] -0.02 | inhibition [18] 23% | differentiation response [19] -3.11%

C[C@]12CC[C@@H](O)C[C@@H]1CC[C@@H]1[C@@H]2CC[C@]2(C)C(=O)CC[C@@H]12
inactive: percent of DMSO control GFP [1] 100% | GFP response vs DMSO [2] 99.7% | percent response of DMSO control [3] 84.1% | GFP response vs DMSO [4] 147% | GFP response, % of DMSO [5] 101% | vesicle binding response [6] 118% | inhibition [7] -2.43% | superoxide response (% of plate) [8] 75.3% | aptamer binding inhibition [9] 3% | response [10] 20.4% | inhibition [11] -0.33% | response [12] -2.85% | binding (% of control) [13] 99% | inhibition [14] 2% | inhibition [15] -0.3% | inhibition [16] -2.4% | efflux inhibition (fraction of control) [17] -0.07 | inhibition [18] 0% | differentiation response [19] -4.57%
62.8%: double positive events [6]

CC(C)NC(C)C(=O)c1ccc2ccccc2c1 (stereo not given)
active: inhibition [18] 106% | differentiation response [19] 108%
63.7%: double positive events [6]
inactive: percent of DMSO control GFP [1] 104% | GFP response vs DMSO [2] 99.6% | percent response of DMSO control [3] 98.6% | GFP response vs DMSO [4] 113% | GFP response, % of DMSO [5] 107% | vesicle binding response [6] 278% | inhibition [7] -0.43% | superoxide response (% of plate) [8] 121% | aptamer binding inhibition [9] 1% | response [10] 14.8% | inhibition [11] -7.53% | response [12] 3.67% | binding (% of control) [13] 98.4% | inhibition [14] 1.8% | inhibition [15] 2% | inhibition [16] 1.1% | efflux inhibition (fraction of control) [17] -0.28

CN1C2CCC1CC(OC(=O)CCN1CCCC1)C2 (stereo not given)
inactive: percent of DMSO control GFP [1] 105% | GFP response vs DMSO [2] 105% | percent response of DMSO control [3] 107% | GFP response vs DMSO [4] 115% | GFP response, % of DMSO [5] 113% | vesicle binding response [6] 194% | inhibition [7] 8.25% | superoxide response (% of plate) [8] 98.4% | aptamer binding inhibition [9] 4% | response [10] -8.97% | inhibition [11] 33.9% | response [12] -1.35% | binding (% of control) [13] 107% | inhibition [14] 3.2% | inhibition [15] 1.3% | inhibition [16] 1.5% | efflux inhibition (fraction of control) [17] 0.08 | inhibition [18] 0% | differentiation response [19] -0.06%
61.6%: double positive events [6]

O=C1CCCC2=C1C(c1cccnc1)Nc1ccccc1N2 (stereo not given)
64.4%: double positive events [6]
inactive: percent of DMSO control GFP [1] 105% | GFP response vs DMSO [2] 95.1% | percent response of DMSO control [3] 121% | GFP response vs DMSO [4] 89.4% | GFP response, % of DMSO [5] 107% | vesicle binding response [6] 211% | inhibition [7] -5.64% | superoxide response (% of plate) [8] 98% | aptamer binding inhibition [9] -2% | response [10] -5.46% | inhibition [11] -4.18% | response [12] -6.46% | binding (% of control) [13] 99.8% | inhibition [14] 0.4% | inhibition [15] -2.1% | inhibition [16] -4% | efflux inhibition (fraction of control) [17] -0.07 | inhibition [18] -9% | differentiation response [19] -4.64%

O=c1[nH]c2ccccc2n1C1CCN(CCCC(c2ccc(F)cc2)c2ccc(F)cc2)CC1
inactive: percent of DMSO control GFP [1] 97.1% | GFP response vs DMSO [2] 107% | percent response of DMSO control [3] 103% | GFP response vs DMSO [4] 130% | GFP response, % of DMSO [5] 120% | vesicle binding response [6] 184% | inhibition [7] 41.5% | superoxide response (% of plate) [8] 88.4% | aptamer binding inhibition [9] -13% | inhibition [11] -9.19% | binding (% of control) [13] 114% | inhibition [14] -2.3% | inhibition [15] -1.7% | inhibition [16] -3% | efflux inhibition (fraction of control) [17] 0.12 | inhibition [18] 6% | differentiation response [19] 13.7%
active: response [10] 67.3% | response [12] 73.1%
56.5%: double positive events [6]

C#CCN(C)C(C)Cc1ccccc1 (stereo not given)
62.5%: double positive events [6]
inactive: percent of DMSO control GFP [1] 100% | GFP response vs DMSO [2] 108% | percent response of DMSO control [3] 104% | GFP response vs DMSO [4] 88.7% | GFP response, % of DMSO [5] 102% | vesicle binding response [6] 225% | inhibition [7] 1.62% | superoxide response (% of plate) [8] 97.6% | aptamer binding inhibition [9] 3% | response [10] -1.41% | inhibition [11] -6.88% | response [12] 3.03% | binding (% of control) [13] 97.2% | inhibition [14] -1% | inhibition [15] -0.6% | inhibition [16] 3.9% | efflux inhibition (fraction of control) [17] -0.1 | inhibition [18] -12% | differentiation response [19] 15.9%

Cc1ccc(-n2c(C)cc(/C=C3/C(=O)NC(=O)N(C)C3=O)c2C)cc1
64.1%: double positive events [6]
inactive: percent of DMSO control GFP [1] 103% | GFP response vs DMSO [2] 103% | percent response of DMSO control [3] 107% | GFP response vs DMSO [4] 103% | GFP response, % of DMSO [5] 106% | vesicle binding response [6] 164% | inhibition [7] 0.25% | superoxide response (% of plate) [8] 94.5% | aptamer binding inhibition [9] -5% | response [10] 3.21% | inhibition [11] -0.22% | response [12] 5.34% | binding (% of control) [13] 108% | inhibition [14] -1.4% | inhibition [15] 0.3% | inhibition [16] -5% | efflux inhibition (fraction of control) [17] -0.22 | inhibition [18] -2% | differentiation response [19] -14.8%
